Results on 12 compounds are retold here after PubChem BioAssay (NCATS).

Experiment [1] is described as follows: P-glycoprotein substrates identified in KB-8-5-11 adenocarcinoma cell line, qHTS therapeutic library screen (AID 1346987). Also: nearly all actives have a fitted effect of over 65% in size. The procedure, abridged:
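In this qHTS, P-gp-rich KB-8-5-11 cells received library compounds across a concentration range. Viability was quantified by luminescence after 72 h at 37 degree C.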
For orientation: qHTS replaces the single test concentration by a dilution series.

Experiment [2] in a line: qHTS of pediatric cancer cell lines to identify multiple opportunities for drug repurposing: Primary screen for TC32 cells (AID 1347089). Also: nearly all actives have a fitted effect of over 60% in size. The procedure, abridged:
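Measured quantity: luminescence from CellTiter-Glo, reflecting metabolically active TC32 cells following 48 h of compound. Curves came straight from multi-point titrations, with 8 or 11 points in primary and 11 in confirmatory screening.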

Experiment [3] can be described thus: qHTS of pediatric cancer cell lines to identify multiple opportunities for drug repurposing: Primary screen for A673 cells (AID 1347092). Also: nearly all actives have a fitted effect of over 45% in size. The procedure, abridged: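 Cells are plated, rested 5 h, dosed by pintool, incubated 48 h, then lysed with CellTiter-Glo and read by luminescence. DMSO is the neutral control; bortezomib at 2.3 uM final is the positive control.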

The nature of experiment [4]: qHTS of pediatric cancer cell lines to identify multiple opportunities for drug repurposing: Primary screen for SK-N-MC cells (AID 1347093). The procedure, abridged:
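Metabolically active cells were quantified by ATP-dependent luminescence (CellTiter-Glo, 15 min at room temperature) following 48 h treatment. Cells had been plated at 500-1,000 per well and settled for 5 h beforehand.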

Experiment [5] can be described thus: qHTS of pediatric cancer cell lines to identify multiple opportunities for drug repurposing: Primary screen for BT-37 cells (AID 1347094). The procedure, abridged: (§1)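 ATP-based luminescence (CellTiter-Glo) quantifies viability after a 48-hour exposure. Compounds are dosed across 8 or 11 final concentrations; DMSO and 2.3 µM bortezomib serve as controls.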
A short description of experiment [6]: qHTS of pediatric cancer cell lines to identify multiple opportunities for drug repurposing: Primary screen for NB-EBc1 cells (AID 1347095). The procedure, abridged:
as §1

The nature of experiment [7]: qHTS of pediatric cancer cell lines to identify multiple opportunities for drug repurposing: Primary screen for U-2 OS cells (AID 1347096). Also: nearly all actives have a fitted effect of over 50% in size. The procedure, abridged:
(§2)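 Viability after 48 h compound treatment at 37C, 500-1,000 cells/well, read as ATP luminescence with CellTiter-Glo. Primary screens used 11-point (MIPE, 0.78 nM-46 µM) or 8-point (NPC, 0.59 nM-46 µM) final concentrations; follow-up screens used 11-point dilutions.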

Experiment [8] is described as follows: qHTS of pediatric cancer cell lines to identify multiple opportunities for drug repurposing: Primary screen for Saos-2 cells (AID 1347097). Also: nearly all actives have a fitted effect of over 40% in size. The procedure, abridged:
as §1

Experiment [9] is described as follows: qHTS of pediatric cancer cell lines to identify multiple opportunities for drug repurposing: Primary screen for NB1643 cells (AID 1347099). Also: nearly all actives have a fitted effect of over 50% in size. The procedure, abridged:
as §1

Experiment [10] is described as follows: qHTS of pediatric cancer cell lines to identify multiple opportunities for drug repurposing: Primary screen for LAN-5 cells (AID 1347100). The procedure, abridged:
as §2

Experiment [11] in a line: NS1 protein of Zika virus - qHTS assay to identify small molecule inhibitors in human HEK 293 cells (AID 1347053). Also: nearly all actives have a fitted effect of over 55% in size. The procedure, abridged:
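In this cell-based screen, HEK 293 cultures received compound for one hour before Zika MR766 at MOI = 0.5. NS1 was quantified 24 hours later by TR-FRET, normalized to virus-free wells and infected wells.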

Experiment [12] can be described thus: qHTS of pediatric cancer cell lines to identify multiple opportunities for drug repurposing: Primary screen for DAOY cells (AID 1347090). Also: nearly all actives have a fitted effect of over 55% in size. The procedure, abridged: (§3)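 Viability measured as metabolically active cells via CellTiter-Glo luminescence following 48 hours of compound exposure, 11-point dilutions in confirmatory testing. 500-1,000 cells/well plated 5 hours before dosing; controls were DMSO and 2.3 µM bortezomib.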

A short description of experiment [13]: qHTS of pediatric cancer cell lines to identify multiple opportunities for drug repurposing: Primary screen for SJ-GBM2 cells (AID 1347091). The procedure, abridged: as §3
Experiment [14] in a line: qHTS of pediatric cancer cell lines to identify multiple opportunities for drug repurposing: Primary screen for SK-N-SH cells (AID 1347098). Also: nearly all actives have a fitted effect of over 65% in size. The procedure, abridged:
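Cells (500-1,000/well) rested 5 h, then received compounds for 48 h; metabolically active cells were measured by CellTiter-Glo luminescence. Final concentrations spanned up to 46 µM (MIPE, 11-point) or 0.59 nM-46 µM (NPC, 8-point) in primary screens, 11-point in follow-ups.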

Experiment [15] is described as follows: P-glycoprotein substrates identified in KB-3-1 adenocarcinoma cell line, qHTS therapeutic library screen (AID 1346986). Also: nearly all actives have a fitted effect of over 60% in size.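 Also: potency is for cytotoxicity meaning loss of cell viability.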 The procedure, abridged: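 Viability by CellTiter-Glo after 72 h compound exposure at 37 degree C, 5% CO2. Cytotoxic call: curve class -1.1 to -2.4, maximum response >50%, AC50 < 10 uM, compared across KB-3-1 and P-gp-overexpressing KB-8-5-11.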

“And” between values parts separate entries of the source, which are not always exact repeats. Equal entries are not always repeated. Results filed as inconclusive are left out. The source made the active and inactive calls. Calls follow the shape of the dose curve; as a rule, active = well fitted curve in the direction sought with a large enough effect; inconclusive = small, poorly fitted or top-dose-only effect, or another doubt; inactive = no such curve, though single readings can be large; an effect the other way counts as inactive or inconclusive.
Potency is read from the fitted curve at half-maximal effect.

Regarding `O=C(C=Cc1ccc(CN(CCO)CCc2c[nH]c3ccccc23)cc1)NO`, the Potency in [1] was 590 nM (active); in [2], 0.93 µM (active); in experiment [3], 0.235 µM (active); in experiment [4], 0.105 µM (active); in experiment [5], 0.385 µM (active); in experiment [6], 0.148 µM (active). Moreover, the Potency was 0.469 µM (active) in [7], 0.372 µM (active) in [8], 0.166 µM (active) in [9] and 0.0935 µM (active) in [10].

In the case of `O=C1NC(O)CCN1[C@@H]1O[C@H](CO)[C@H](O)[C@H]1O` (stereo partly drawn), the Potency entry in experiment [1], in experiment [11], in experiment [2], in [12], in experiment [13] and in experiment [4] was “inactive” in each case. Besides, the Potency result in experiment [5], in experiment [6], in experiment [7], in experiment [8], in experiment [14] and in [9] was “inactive” in each case. The Potency result in experiment [10] is “inactive”.

Turning to `COc1cc(C=CC(=O)CC(=O)C=Cc2ccc(O)c(OC)c2)ccc1O`, the Potency is 48100 nM (active) in experiment [1]; 19.1 µM (active) in experiment [11]; 33.9 µM (active) in experiment [2]; 21.5 µM (active) in experiment [12]; 5.4 µM (active) in [4]; 31.4 µM (active) in experiment [5]. The Potency in [6] is 38.2 µM (active); in experiment [8], 30.3 µM (active); in experiment [9] it was 12.1 µM (active); in [10], 9.59 µM (active).

For `CC(=O)[C@]1(O)Cc2c(O)c3c(c(O)c2[C@@H](O[C@H]2C[C@H](N)[C@@H](O)[C@H](C)O2)C1)C(=O)c1ccccc1C3=O`, the Potency was 833 nM (active) in [1]; 1.05 µM (active) in experiment [11]; 0.935 µM (active) in experiment [12]; 0.0833 µM (active) in experiment [13]; 0.118 µM (active) in experiment [4]; 0.193 µM (active) in [5]. Also, the Potency in experiment [6] was 0.0372 µM (active); in experiment [14], 0.192 µM (active); in [9] it was 0.743 µM (active); in experiment [10] it was 0.0935 µM (active).

In the case of `Oc1ccc([C@@H]2Oc3ccc(O)cc3[C@@H]3CCC[C@@H]32)cc1`, the Potency in [1] was 5.9 µM (active) and 5.8 µM (active); in experiment [13], 13.2 µM (active); in experiment [4], 4.18 µM (active); in experiment [6], 7.43 µM (active); in experiment [8] it was 6.62 µM (active); in experiment [14], 24.1 µM (active). Further, the Potency in [9] was 16.6 µM (active); in experiment [10], 10.5 µM (active). The Potency entry in experiment [7] was “inactive”.

On to `Cc1cc(Nc2ncc3c(n2)N(C)C(=O)N(c2cc(NC(=O)c4cccc(C(F)(F)F)c4)ccc2C)C3)n(C)n1`, for which, in experiment [11], the Potency entry was “inactive”. The Potency in [2] was 1.47 µM (active); in experiment [12] it was 0.935 µM (active); in experiment [3] it was 0.372 µM (active); in experiment [4] it was 0.209 µM (active); in experiment [6] it was 0.743 µM (active); in experiment [7] it was 0.935 µM (active). Moreover, the Potency in experiment [8] was 0.372 µM (active); in [14] it was 0.607 µM (active); in [9], 0.209 µM (active); in experiment [10] it was 0.935 µM (active).

Turning to `NC[C@H]1O[C@H](O[C@H]2[C@@H](O)[C@@H](O[C@H]3O[C@H](CO)[C@@H](O)[C@H](N)[C@@H]3O)[C@H](N)C[C@@H]2N)[C@H](N)C[C@H]1O`, the Potency result in [1], in experiment [11], in experiment [12], in experiment [3], in experiment [4] and in experiment [5] was “inactive” throughout. Also, the Potency result in experiment [6], in experiment [7], in experiment [8], in experiment [14], in experiment [9] and in experiment [10] was “inactive” each time.

For the compound `O=C(O)C(=O)Nc1cccc(C2=NN=N[N]2)c1`, the Potency entry in experiment [1], in [11], in experiment [2], in experiment [12], in experiment [13] and in experiment [3] was “inactive” each time. Further, the Potency result in experiment [4], in experiment [5], in experiment [6], in experiment [7], in experiment [8] and in [14] was “inactive” in each case. Also, the Potency entry in experiment [9] and in experiment [10] was “inactive” each time.

As to `O=C(NCc1ccccc1)[C@H](Cc1ccccc1)NC(=O)[C@@H]1O[C@@H]1C(=O)NCCc1ccc(O)cc1`, the Potency entry in experiment [1], in [11], in experiment [2], in [6], in [7] and in [10] was “inactive” each time. The Potency is 1.18 µM (active) in experiment [3], 23.5 µM (active) in experiment [4], 23.5 µM (active) in [8] and 21.5 µM (active) in [14].

Turning to `C[C@@]12C[C@@]3(O)O[C@@H](O1)[C@]1(COC(=O)c4ccccc4)[C@@H]3C[C@@]12O[C@@H]1O[C@H](CO)[C@@H](O)[C@H](O)[C@@H]1O`, the Potency result in experiment [15], in experiment [1], in experiment [11], in [13], in experiment [3] and in experiment [4] was “inactive” each time. In addition, the Potency result in experiment [5], in [6], in experiment [7], in experiment [8], in experiment [14] and in [9] was “inactive” each time. In experiment [10], the Potency result was “inactive”.

As for `CC(=O)OCC(=O)[C@@]12N=C(C)O[C@H]1C[C@H]1[C@@H]3CCC4=CC(=O)C=C[C@]4(C)[C@@H]3[C@@H](O)C[C@@]12C`, the Potency result in experiment [1], in experiment [11], in [2], in [12], in [3] and in experiment [4] was “inactive” throughout. Also, the Potency result in experiment [5], in experiment [6], in experiment [7], in experiment [8], in experiment [14] and in [9] was “inactive” each time. In addition, the Potency entry in experiment [10] is “inactive”.

With `Cc1ccc2nc(NCCN)c3ncc(C)n3c2c1`, the Potency in experiment [15] was 5.17 µM (active); in experiment [1], 4.18 µM (active) and 6.51 µM (active); in [11], 26.4 µM (active); in experiment [2], 23.4 µM (active); in experiment [12], 14.8 µM (active); in [13], 11.8 µM (active). Besides, the Potency in experiment [3] was 1.87 µM (active); in experiment [4], 1.66 µM (active); in [5] it was 24.3 µM (active); in experiment [6], 7.43 µM (active); in experiment [8], 14.8 µM (active); in experiment [14] it was 6.81 µM (active). Besides, in [9], the Potency is 5.9 µM (active).
